# From PubChem BioAssay (NCI)
# The panel holds about 79,000 compounds, 15% with a hit somewhere; the sample as a whole holds those more often. Unmarked numbers belong to inactive results. The source made the active and inactive calls. Rule as the data show it: active = growth inhibition above about 70%; inactive = the rest.
# Experiments:
# [1] = NCI Yeast Anticancer Drug Screen. Data for the wt1 strain (AID 149);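 also: 0% = growth of vehicle-treated wt1 cultures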; conditions: S. cerevisiae wt1 strain (SPY 50644) growth inhibition, hits give high values
# How it was run: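 Compounds are added to wt1 yeast cultures. Growth is then measured. Inhibition is expressed relative to vehicle-treated controls.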
# [2] = NCI Yeast Anticancer Drug Screen. Data for the rad50EPP+ strain (AID 151);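 also: 0% = growth of vehicle-treated control cultures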; conditions: S. cerevisiae rad50 mutant strain, hits give high values
# How it was run: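 Growth inhibition read against vehicle controls in rad50EPP+ yeast, a strain altered in DNA damage repair, after compound exposure.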
# [3] = NCI Yeast Anticancer Drug Screen. Data for the mgt1 strain (AID 153); conditions: S. cerevisiae mgt1 mutant growth inhibition, hits give high values
# How it was run: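 mgt1 yeast grown with test compound; read-out is growth inhibition versus vehicle-treated cultures.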
# [4] = NCI Yeast Anticancer Drug Screen. Data for the rad50 strain (AID 155);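 also: 0% = growth of vehicle-only cultures of the same strain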; conditions: S. cerevisiae rad50 strain growth inhibition, hits give high values
# How it was run: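 Inhibition values express reduced yeast growth in compound-treated cultures relative to vehicle-treated controls.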
# [5] = NCI Yeast Anticancer Drug Screen. Data for the mec2-1 strain (AID 157); conditions: S. cerevisiae mec2-1 strain, hits give high values
# How it was run: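 Yeast mec2-1 mutant treated with compound. Readout: growth inhibition vs vehicle controls.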
# [6] = NCI Yeast Anticancer Drug Screen. Data for the rad14 strain (AID 159);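 also: 0% = growth of vehicle-treated control cultures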; conditions: S. cerevisiae rad14 strain growth inhibition, hits give high values
# How it was run: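 A mutant yeast strain defective in DNA damage repair is treated with compound; inhibition of its growth is scored against untreated, vehicle-exposed cultures.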
# [7] = NCI Yeast Anticancer Drug Screen. Data for the sgs1 mgt1 strain (AID 161);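 also: 0% = growth of cultures given vehicle only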; conditions: S. cerevisiae sgs1 mgt1 strain, hits give high values
# How it was run: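 Mutant yeast exposed to compound; growth scored against vehicle-only wells.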
# [8] = NCI Yeast Anticancer Drug Screen. Data for the CLN2oe strain (AID 163);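 also: 0% = growth of vehicle-only control cultures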; conditions: S. cerevisiae CLN2oe strain, hits give high values
# How it was run: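 Read-out: yeast growth inhibition, expressed relative to vehicle-only controls. The strain bears an engineered cell-cycle alteration.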
# [9] = NCI Yeast Anticancer Drug Screen. Data for the bub3 strain (AID 167); conditions: S. cerevisiae bub3 mutant strain, hits give high values
# How it was run: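 Steps: expose the mutant yeast strain to compound; grow alongside vehicle-treated cultures; measure growth; express inhibition against the vehicle cultures.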
# [10] = NCI Yeast Anticancer Drug Screen. Data for the wt2 strain (AID 169);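 also: 0% = growth of vehicle-treated yeast cultures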; conditions: S. cerevisiae wt2 strain growth inhibition, hits give high values
# How it was run: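 Read-out: growth inhibition versus vehicle-treated control cultures after compound exposure of the yeast strain.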
# [11] = NCI Yeast Anticancer Drug Screen. Data for the mlh1 strain (AID 171);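 also: 0% = growth of vehicle-treated control cultures of the same strain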; conditions: S. cerevisiae mlh1 strain growth inhibition, hits give high values
# How it was run: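 Read-out: growth inhibition versus vehicle controls. Strain: engineered yeast with a defined DNA repair or cell cycle defect, compound-treated.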
# [12] = NCI Yeast Anticancer Drug Screen. Data for the sgs1 strain (AID 173);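 also: 0% = growth of vehicle-only control cultures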; conditions: S. cerevisiae sgs1 mutant, hits give high values
# How it was run: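 Read-out: yeast growth inhibition relative to vehicle controls, following compound exposure of a strain with a defined DNA repair/cell cycle alteration.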
# [13] = NCI Yeast Anticancer Drug Screen. Data for the mlh1 rad18 strain (AID 175); conditions: S. cerevisiae mlh1 rad18 strain growth inhibition, hits give high values
# How it was run: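 Yeast w/ defined DNA-repair lesions; compound exposure; growth vs vehicle controls → % inhibition.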
# [14] = NCI Yeast Anticancer Drug Screen. Data for the rad18 strain (AID 177); conditions: S. cerevisiae rad18 mutant growth inhibition, hits give high values
# How it was run: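 Readout: growth inhibition vs vehicle controls. Cells: genetically altered yeast strain, DNA repair defect.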
# [15] = at 5.0 µM (retest, dose inferred, filed as 0.5)
# [16] = at 50.0 µM (retest, dose inferred, filed as 5.0)
structure (smiles),measurement,setting,value
CCOC(=O)c1[nH]c2cccc3c2c1CC(Br)C3=O (stereo not given),growth inhibition,[1]; at 1.2 µM,-23%
same,growth inhibition,[1]; at 3.7 µM,-5%
same,growth inhibition,[1]; at 11.0 µM,-3%
same,growth inhibition,[1]; at 33.0 µM,19%
same,growth inhibition,[1]; at 100.0 µM,60%
same,growth inhibition,[2]; at 1.2 µM,-31%
same,growth inhibition,[2]; at 3.7 µM,-1%
same,growth inhibition,[2]; at 11.0 µM,-12%
same,growth inhibition,[2]; at 33.0 µM,34%
same,growth inhibition,[2]; at 100.0 µM,62%
same,growth inhibition,[3]; at 1.2 µM,-33%
same,growth inhibition,[3]; at 3.7 µM,0%
same,growth inhibition,[3]; at 11.0 µM,-4%
same,growth inhibition,[3]; at 33.0 µM,67%
same,growth inhibition,[3]; at 100.0 µM,88% (active)
same,growth inhibition,[4]; at 1.2 µM,-15%
same,growth inhibition,[4]; at 3.7 µM,-34%
same,growth inhibition,[4]; [15],45%
same,growth inhibition,[4]; at 11.0 µM,-12%
same,growth inhibition,[4]; at 33.0 µM,57%
same,growth inhibition,[4]; [16],92% (active)
same,growth inhibition,[4]; at 50.0 µM,89.8% (active)
same,growth inhibition,[4]; at 100.0 µM,76% (active)
same,growth inhibition,[5]; at 1.2 µM,-6%
same,growth inhibition,[5]; at 3.7 µM,3%
same,growth inhibition,[5]; [15],46%
same,growth inhibition,[5]; at 11.0 µM,14%
same,growth inhibition,[5]; at 33.0 µM,80% (active)
same,growth inhibition,[5]; [16],96% (active)
same,growth inhibition,[5]; at 50.0 µM,91.3% (active)
same,growth inhibition,[5]; at 100.0 µM,87% (active)
same,growth inhibition,[6]; at 1.2 µM,0%
same,growth inhibition,[6]; at 3.7 µM,-8%
same,growth inhibition,[6]; at 11.0 µM,-9%
same,growth inhibition,[6]; at 33.0 µM,4%
same,growth inhibition,[6]; at 100.0 µM,58%
same,growth inhibition,[7]; [15],66%
same,growth inhibition,[7]; [16],96% (active)
same,growth inhibition,[7]; at 50.0 µM,83.3% (active)
same,growth inhibition,[8]; at 1.2 µM,-48%
same,growth inhibition,[8]; at 3.7 µM,-44%
same,growth inhibition,[8]; at 11.0 µM,-69%
same,growth inhibition,[8]; at 33.0 µM,-39%
same,growth inhibition,[8]; at 100.0 µM,67%
same,growth inhibition,[9]; at 1.2 µM,-46%
same,growth inhibition,[9]; at 3.7 µM,-39%
same,growth inhibition,[9]; [15],56%
same,growth inhibition,[9]; at 11.0 µM,-29%
same,growth inhibition,[9]; at 33.0 µM,32%
same,growth inhibition,[9]; [16],93% (active)
same,growth inhibition,[9]; at 50.0 µM,76% (active)
same,growth inhibition,[9]; at 100.0 µM,78% (active)
same,growth inhibition,[10]; at 1.2 µM,-28%
same,growth inhibition,[10]; at 3.7 µM,2%
same,growth inhibition,[10]; at 11.0 µM,81% (active)
same,growth inhibition,[10]; at 33.0 µM,97% (active)
same,growth inhibition,[10]; at 100.0 µM,97% (active)
same,growth inhibition,[11]; at 1.2 µM,-27%
same,growth inhibition,[11]; at 3.7 µM,-19%
same,growth inhibition,[11]; at 11.0 µM,-11%
same,growth inhibition,[11]; at 33.0 µM,53%
same,growth inhibition,[11]; at 100.0 µM,83% (active)
same,growth inhibition,[12]; at 1.2 µM,-8%
same,growth inhibition,[12]; at 3.7 µM,14%
same,growth inhibition,[12]; at 11.0 µM,27%
same,growth inhibition,[12]; at 33.0 µM,68%
same,growth inhibition,[12]; at 100.0 µM,80% (active)
same,growth inhibition,[13]; [15],82% (active)
same,growth inhibition,[13]; [16],96% (active)
same,growth inhibition,[13]; at 50.0 µM,89.4% (active)
same,growth inhibition,[14]; at 1.2 µM,-39%
same,growth inhibition,[14]; at 3.7 µM,-22%
same,growth inhibition,[14]; at 11.0 µM,2%
same,growth inhibition,[14]; at 33.0 µM,74% (active)
same,growth inhibition,[14]; at 100.0 µM,89% (active)
